PubChem BioAssay
The source made the active and inactive calls.

assay: resazurin metabolic signal in A549 cells – cell-based, resazurin fluorescence, 24 h, PK04 Diversity Set, profiling panel (AID 1171); settings: A549 viability, higher = more signal, called active from +8 up or from −8 down; further: test concentration not given here

| Compound | z-score |
| --- | --- |
| O=C1c2ccccc2[C@](Cc2ccccc2I)(C(=O)NCCN2CCOCC2)[C@H](c2ccc(CO)cc2)N1Cc1ccccc1 | 0.0188 (inactive) |
| CN(C)CCCCNC(=O)[C@H]1C[C@H]2C(=O)N3CCC[C@H]3C(=O)N2[C@H]1c1ccc(O)cc1 | 0.228 (inactive) |
| C=C(CCCC)C(=O)CC[C@@H](OC(=O)c1ccccc1-c1ccccc1C(=O)O)c1cccc(OCCO)c1 | 0.675 (inactive) |
| C=C(C(=O)CC[C@H](OC(=O)c1cccnc1)c1ccc(CO)o1)C(C)C | -0.361 (inactive) |
| COc1ccc(C#Cc2ccc3c(c2)[C@]2(C(=O)N3)[C@H](C(=O)N3CCc4cc(OC)c(OC)cc4C3)[C@H]3C(=O)O[C@H](c4ccccc4)[C@H](c4ccccc4)N3[C@@H]2c2ccc(O)cc2)cc1 | -0.297 (inactive) |
| [N-]=[N+]=NCc1ccccc1C[C@@]1(C(=O)N2CCCCC2)N=C(c2ccc(OCCCO)cc2)O[C@@H]1c1ccccc1N=[N+]=[N-] | 0.0861 (inactive) |
| C=C[C@@H](COC(C)=O)NS(=O)(=O)c1ccc(Br)cc1 | -1.82 (inactive) |
| CCOC(=O)C[C@H]1[C@H](OC(=O)c2ccc(-c3ccccc3)cc2)[C@@H](NC(=O)c2ccc3ccccc3c2)c2cc(OCCCO)ccc2N1C(=O)c1ccc2ccccc2n1 | 0.094 (inactive) |
| CC(C)(C)OC(=O)CC[C@]1(C(=O)NCCN2CCOCC2)N=C(c2ccc(OCCCO)cc2)O[C@H]1c1ccccc1 | 0.0762 (inactive) |
| C=CCOC(=O)[C@@H]1[C@H]2C(=O)O[C@H](c3ccccc3)[C@H](c3ccccc3)N2[C@H](c2ccc(OCCOC(=O)[C@H]3C[C@H]4C(=O)N[C@@H](CC(C)C)C(=O)N4[C@H]3c3ccc(O)cc3)cc2)[C@@]12C(=O)Nc1ccc(I)cc12 | -0.0756 (inactive) |
| O=C(CS)NCCCCCCNC(=O)[C@@H]1C[C@@H]2C(=O)N3CCC[C@H]3C(=O)N2[C@@H]1c1cccc(OCCO)c1 | -0.659 (inactive) |
| COc1ccccc1CN1C(=O)c2ccccc2[C@@H](C(=O)NC(C)C)[C@@H]1c1ccc(CO)cc1 | 2.35 (inactive) |
| C=CCOC(=O)[C@@H]1[C@H]2C(=O)O[C@H](c3ccccc3)[C@H](c3ccccc3)N2[C@H](c2ccc(OCCOC(=O)[C@H]3C[C@H]4C(=O)N[C@@H](CCCCNC(C)=O)C(=O)N4[C@H]3c3cccc(OCCO)c3)cc2)[C@@]12C(=O)Nc1ccc(I)cc12 | 0.304 (inactive) |
| O=C1OCC=C[C@H]2OC34C=CCN(Cn5nnc6ccccc65)C(=O)[C@H]3N(CCCCCCO)C(=O)[C@@H]4[C@@H]12 (stereo not given in full) | -0.402 (inactive) |
| COC(=O)Cn1c(C(=O)N2CCCC2)cc2c1C[C@H]1CN(C(=O)c3ccccc3)[C@@](Cc3ccc(F)cc3)(C(=O)OC)[C@@H]21 | -0.581 (inactive) |
| COc1cc(OC)c(C(O)C2C=CC3C(=O)N(c4ccccc4)C(=O)C3N2Nc2ccc(C#N)cc2)cc1Br (stereo not given) | -0.578 (inactive) |
| COc1ccc([Si](C)(C)[C@@H]2[C@@H](CC(=O)N3CCC[C@H]3CO)O[C@]3(C(=O)N(Cc4ccc(N5C(=O)c6cccc7cccc5c67)cc4)c4ccccc43)[C@H]2C)cc1 | -3.19 (inactive) |
| CC=CC(O)C1C=CC2C(=O)N(c3ccccc3)C(=O)C2N1Nc1ccccc1 (stereo not given) | 0.0599 (inactive) |

| Compound | z-score |
| --- | --- |
| CC(C)C(=C=CC[C@@H](O)c1ccccc1OCCO)C[C@@H](O)COCc1ccccc1 | 0.15 (inactive) |
| CC(C)(C)N1CC=CC23O[C@@H]4C=CCOC(=O)[C@@H]4[C@H]2C(=O)N(CCCO)[C@@H]3C1=O (stereo not given in full) | -0.89 (inactive) |
| COc1c(C)cc(-c2cc3c(c(-c4ccccc4)n2)[Si](C(C)C)(C(C)C)OC3)cc1C | 0.51 (inactive) |
| Cc1ccc(S[C@]2(C(=O)NCC(C)C)CC(=O)N(Cc3ccccc3Cl)[C@@H]2c2ccc(CO)cc2I)cc1 | 0.622 (inactive) |
| O=C1O[C@@H](c2ccccc2)[C@@H](c2ccccc2)N2[C@@H](c3ccccc3OCCO)[C@]3(C(=O)Nc4ccc(C#CC5=CCCCC5)cc43)[C@@H](C(=O)NC[C@H](O)c3ccccc3)[C@H]12 | -1.46 (inactive) |
| O=C(O)[C@H](Cc1ccccc1)n1cc(-c2ccccn2)nn1 | 0.507 (inactive) |
| CC1CC/C=C\[C@H]2OC34C=CCN(CCN5CCOCC5)C(=O)[C@H]3N(CCO)C(=O)[C@@H]4C2C(=O)O1 (stereo not given in full) | -0.451 (inactive) |
| CCOC(=O)C[C@H]1[C@H](OC(=O)c2ccc(-c3ccccc3)cc2)[C@@H](NC(=O)C2CCCCC2)c2cc(OCCCO)ccc2N1C(=O)c1ccccc1 | -1.01 (inactive) |
| COCCCNC(=O)[C@@]1(Sc2ccc(C)cc2)CC(=O)N(Cc2cc(C(F)(F)F)cc(C(F)(F)F)c2)[C@@H]1c1ccc(CO)cc1 | -1.07 (inactive) |
| CCCC[C@@H]1C[C@H]1[C@@H](NC(=O)c1cccnc1)c1ccc(-c2ccccc2)cc1 | 3.07 (inactive) |
| O=C1O[C@@H](c2ccccc2)[C@@H](c2ccccc2)N2[C@@H](c3ccc(O)cc3)[C@]3(C(=O)Nc4ccc(C#CCCO)cc43)[C@@H](C(=O)Nc3nc4ccccc4s3)[C@H]12 | 0.621 (inactive) |
| O=C(O)[C@]1(Cc2ccccc2)N=C(c2ccc(OCCCO)cc2)O[C@@H]1c1ccccc1 | 0.455 (inactive) |
| Cc1ccc(S[C@]2(C(=O)NCc3ccccc3)CC(=O)N(C(C)C)[C@@H]2c2ccc(CO)cc2I)cc1 | 1.65 (inactive) |
| Cc1ccc(C(C)CC(O)C2C=CC3C(=O)N(c4ccccc4)C(=O)C3N2Nc2ccc(C(C)C)cc2)o1 (stereo not given) | -0.634 (inactive) |
| C=CC[C@]12N=C(c3ccc(OCCCO)cc3)O[C@H]1c1ccccc1N(C)C2=O | -1.12 (inactive) |
| C=C(COC)/C(=C/C[C@@H](OC(=O)c1ccncc1)c1ccc(CO)o1)c1cnc2ccccc2c1 | 0.331 (inactive) |
| O=C1NC(=O)C2C1C=CC(C(O)c1cc(C(F)(F)F)cc(C(F)(F)F)c1)N2Nc1ccc(Cl)cc1Cl (stereo not given) | -1.24 (inactive) |
